Source: PubChem
In the library only some 3.7% were active in any assay of this set; here they are far more common.
MazF activator: MazEF (E. coli) toxin RNase activation. P0AE70. FAM/BHQ RNA-DNA oligo cleavage fluorescence, 5 h. activation, % at 20 µM. hit rate 0.32% among 350,000. AID 504720; in the data active = activation above about 50%
Anthrax LF inh2: anthrax lethal factor protease inhibition; hit rate 0.12% among 360,000; multiplex microsphere protease cleavage assay, LF; inhibition, % at 10 µM; also: plate controls were buffer without enzyme for full effect and enzyme alone for no effect
Target sequence (P15917 whole entry, looked up): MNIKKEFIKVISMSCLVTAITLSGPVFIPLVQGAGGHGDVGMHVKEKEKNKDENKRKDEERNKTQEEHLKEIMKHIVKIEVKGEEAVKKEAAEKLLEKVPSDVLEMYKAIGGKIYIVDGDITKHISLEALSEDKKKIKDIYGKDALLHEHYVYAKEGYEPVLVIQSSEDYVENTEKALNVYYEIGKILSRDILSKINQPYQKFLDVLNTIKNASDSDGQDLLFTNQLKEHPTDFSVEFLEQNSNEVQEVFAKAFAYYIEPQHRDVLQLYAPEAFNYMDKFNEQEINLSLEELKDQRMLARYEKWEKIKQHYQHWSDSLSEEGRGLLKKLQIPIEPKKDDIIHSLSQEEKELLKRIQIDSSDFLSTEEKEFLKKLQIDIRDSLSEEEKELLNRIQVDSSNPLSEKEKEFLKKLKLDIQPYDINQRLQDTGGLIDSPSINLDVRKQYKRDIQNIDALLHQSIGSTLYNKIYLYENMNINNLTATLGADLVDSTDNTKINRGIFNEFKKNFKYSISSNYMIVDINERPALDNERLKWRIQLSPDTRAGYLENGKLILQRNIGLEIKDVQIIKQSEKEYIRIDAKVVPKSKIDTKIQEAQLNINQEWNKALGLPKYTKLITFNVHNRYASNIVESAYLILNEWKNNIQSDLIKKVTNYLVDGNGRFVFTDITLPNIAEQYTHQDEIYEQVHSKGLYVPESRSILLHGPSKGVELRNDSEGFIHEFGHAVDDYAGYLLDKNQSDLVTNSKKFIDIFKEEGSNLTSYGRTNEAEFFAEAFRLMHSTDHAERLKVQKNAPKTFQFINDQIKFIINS
BoNT F protease: inhibitors of Botulinum neurotoxin F light chain protease; Multiplex microsphere protease cleavage assay, flow cytometry; AID 588497; inhibition, % at 10 µM; hit rate 0.22% among 360,000; in the data active = inhibition above about 35%, passing the limit was not always enough; inconclusive = no clear call, values can overlap the other calls; also: plate controls were buffer without enzyme for full effect and enzyme alone for no effect
Bead autofluor: compound fluorescence in toxin protease inhibitor counterscreen; compound autofluorescence counterscreen, microsphere flow cytometry; hits give high values; fluorescence intensity (no concentration beside the values); hit rate 3.1% among 360,000; AID 624483; in the data active = fluorescence intensity above about 16000; inconclusive = no clear call, values can overlap the other calls
BoNT-A LC inh2: inhibitors of Botulinum neurotoxin A light chain protease; multiplex microsphere protease substrate cleavage, flow cytometry; inhibition, % at 10 µM; hit rate 0.17% among 360,000; AID 588499; also: plate controls were buffer without enzyme for full effect and enzyme alone for no effect
Starred values were filed as active, the others as inactive; ? = inconclusive; / = no result given. Rule as the data show it, unless noted: active = inhibition above about 30%; inconclusive = no clear call, values can overlap the other calls; inactive = below that.

SMILES	MazF activator	Anthrax LF inh2	BoNT F protease	Bead autofluor	BoNT-A LC inh2
CCOc1ccc(NC(=O)c2cc3c(=O)n(C)c4ccccc4c3n2C)cc1	-31	-14	-87	18920*	-12
Cc1ccc(Cl)cc1N1CCN(C(=O)C2CCC(=O)N2C(C)C)CC1 (centres undefined)	7	3	-1	5512	0
COc1cccc(C(C)(O)c2nc(-c3cnc4ccccc4c3)cs2)c1 (centres undefined)	/	-2	3	2892	0
COc1cc2c3nnc(-c4ccc(F)cc4)c-3cn(Cc3cccc(F)c3)c2cc1OC	212*	-2	2	2960	5
COc1ccccc1Nc1nc2c(C)cccc2cc1C#N	98*	-1	1	16724*	0
O=C(NCCCN1CCOCC1)c1cc(-c2ccc(F)cc2)on1	6	2	9	18525*	6
Cc1cc(C)cc(C(=O)NCC(=O)OCC(=O)N2CCCC2)c1	5	-13	0	3621	0
Cc1cc(C)cc(OCC(=O)N2CCCCCC2)c1	1	-6	5	22007*	?
COc1ccccc1C(=O)Nc1c(C)n(C)n(-c2ccccc2)c1=O	7	0	-1	22949*	-1
CCOc1ccc(OCC)c(NC(=O)C2CCN(c3ncccn3)CC2)c1	-2	-2	-7	22945*	?
O=C(Nc1ncc(Cc2ccc(SC(F)F)cc2)s1)c1ccccc1	6	-4	3	21972*	2
O=c1c2ccccc2nc(/C=C/c2ccccc2)n1-c1ccc(O)cc1	17	4	-64	3440	-1
CCc1nnc(NC(=O)CSc2nc(-c3ccc(F)cc3)cc(-c3ccccc3)c2C#N)s1	63*	-1	-3	2505	0
CC(=O)Nc1ccc(NC(=O)COC(=O)COc2ccc3ccccc3c2)cc1	-25	1	-1	3854	0
CC(=O)Nc1cccc(/C(C)=N/NC(=O)c2ccc3c(c2)OCO3)c1	6	3	2	4785	0
CCCCc1ccc(N=N/C(C(=O)Nc2ccc(NC(C)=O)cc2OC)=C(/C)O)cc1	18	-3	-8	3588	-1
O=C1CSC(=S)N1/N=C/C=C/c1ccccc1	2	21	11	1986	43*
COc1ccc(-c2cc(C(=O)O)c(C)o2)cc1OC	2	-5	0	20243*	1
COC(=O)c1ccc(Cn2cc(Cl)cn2)o1	8	2	-5	6030	-1
Cc1cc(C)c2cc(C#N)c(NCCCNC(=O)CCC(=O)O)nc2c1	2	-2	2	21922*	?
CC(C)N1CCN(Cc2ccc3c(c2)Cc2ccccc2-3)CC1CCO (centres undefined)	10	0	0	2015	0
N=C(N)Sc1nc(N2CCCCC2)nc(N2CCCCC2)n1	2	4	6	6360	4
C[C@H]1CN([C@@H](C)CO)C(=O)CCCn2cc(nn2)CO[C@@H]1CN(C)C(=O)Nc1ccc(F)cc1	2	2	-4	4169	0
N#CC(C#N)c1ccnc2ccccc12	8	-6	-4	3824	0
CCN(c1ccccc1)S(=O)(=O)c1ccc2c(c1)CC(C)N2C(=O)C1CC1 (centres undefined)	-3	-2	0	4479	-3
SMILES	MazF activator	Anthrax LF inh2	BoNT F protease	Bead autofluor	BoNT-A LC inh2
Cn1ccnc1CC(O)(c1ccccc1)c1ccccc1	9	10	-11	3453	0
CCOC(=O)N1CCN(C(=O)Nc2ccc(Cl)cc2)CC1	-6	-2	4	4208	0
COc1cccc(CNC(=O)c2cc(=O)[nH]c3ccc(S(=O)(=O)N4CCOCC4)cc23)c1	-1	-5	-10	6753	-1
COc1ccc(NC(C)=O)cc1NC(=O)CSc1nnc(-c2ccc(F)cc2)n1N	-3	-3	-2	20810*	0
Cc1cccc(NC(=O)COC(=O)CCc2c[nH]c3ccccc23)c1C	4	0	0	6450	0
CCOc1ccc(CCn2c(-c3ccco3)nc3ccccc3c2=O)cc1OCC	8	-2	-6	16599*	-1
COc1cccc(CSc2nc3sc(C)c(C)c3c(=O)n2Cc2ccco2)c1	4	-12	8	19855*	6
CC1CN(S(=O)(=O)c2ccccc2)CC(C)O1 (centres undefined)	-1	0	0	23507*	?
O=S(=O)(c1ccc(F)cc1)N1CCN(c2ccccc2)CC1	5	0	-1	20200*	0
COC(=O)C1(C(C[N+](=O)[O-])c2ccc(C)cc2)C(=O)NCC1c1ccco1 (centres undefined)	-5	0	6	5321	0
COc1ccc(N=c2oc3c(OC)cccc3cc2C(=O)NCc2ccco2)c(OC)c1	65*	-11	2	21143*	3
Cc1ccc(OCc2nnc(SCC(=O)N3C(C)CCCC3C)o2)cc1 (centres undefined)	-9	-5	10	3744	-2
CCCCOc1cccc(-c2cc(C(=O)NNC(=S)NCC)c3ccccc3n2)c1	3	1	-2	19871*	-1
Cc1ccc(NC(=S)N2CCN(C(=O)C3CCCO3)CC2)c(C)c1 (centres undefined)	4	0	1	22658*	?
Cc1cc(/C=C2\C(=O)NC(=O)N(c3ccc(Cl)cc3)C2=O)c(C)n1C	35	1	-3	2650	0
CCCCCC(=O)NC(=S)Nc1ccc2oc(=O)ccc2c1	4	-1	-5	4619	-2
COc1ccc(-n2ncc3c(NCc4ccco4)ncnc32)cc1	5	0	-4	11032	-1
COc1ccc(OC)c(-c2cc(C(=O)NCc3ccco3)no2)c1	2	-6	-1	8033	0
N#C/C(=C/c1ccco1)c1nc2ccccc2s1	65*	0	6	9605	1
CCOC(=O)c1nnn(-c2nonc2N)c1CNC(C)C	2	-2	1	21205*	?
C=CCSc1nc(O)c(CC)c(=O)n1C(C)CC (centres undefined)	-9	-4	-6	24804*	?
Cn1c(O)c(C2=c3ccccc3=NC2=O)sc1=Nc1ccc(Cl)cc1	7	0	2	19149*	3
COC(=O)[C@]12CCCCC=C1N(Cc1ccccc1)C(=O)[C@H](CC(=O)N1CCN(C(=O)c3ccco3)CC1)C2	/	3	-17	6850	-1
CN(Cc1ccccc1)c1nc2c(c(=O)[nH]c(=O)n2C)n1Cc1ccccc1Cl	9	-4	-1	22859*	?
Cc1ccc(NC(=O)CCNC(=O)c2ccco2)cc1Cl	8	-5	8	2999	4
Cc1ccc(-n2nnnc2SCC(=O)c2c(N)n(C3CC3)c(=O)[nH]c2=O)cc1C	57*	-1	12	4369	4
CCN(CC(=O)NCc1ccc(Cl)cc1)C(=O)CSc1cc(C)ccc1C	-3	0	-4	5570	-1
